Test results published in PubChem BioAssay (Tox21).
Records with an inconclusive call do not appear. Where a call stands in place of a potency, no number is given. Calls of active or inactive are those of the source. The call rests on the fitted dose curve; in most records, active means well fitted activation curve with a large enough effect in the repeat runs; inconclusive means weak or mixed curves; inactive means flat fitted curve, though single readings scatter.

Experiment: A CellTox Green Cytotoxicity Assay to monitor cytotoxicity in HEK293 cells - 16 hour (AID 1224888); further: nearly all actives have a fitted effect of over 35% in size
Conditions: CellTox Green fluorescence; series mostly up to 76.8 µM
Excerpt: National Center for Advancing Translational Sciences [NCATS]
NIH Chemical Genomics Center [NCGC]
U.S. Environmental Protection Agency [EPA]
National Institutes of Environmental Health Sciences [NIEHS]
National Toxicology Program [NTP]
Cell-based models are critical for drug discovery. Determining the natural cytotoxic effects resulting from test compounds is an essential research activity. A CellTox Green Cytotoxicity Assay to monitor cytotoxicity in real time of continues cell culture during 40 hours of the compound treatment was used to screen Tox21 10K library compounds in Hek293 cells. CellTox Green Cytotoxicity Assay is a nonlytic, homogeneous, biofluorescent method to measure cytotoxicity in cell culture after experimental manipulation. The assay system uses a proprietary asymmetric cyanine dye that is excluded from viable cells but preferentially stains the dead cell's DNA. […] Viable cells produce no appreciable increases in fluorescence. Therefore, the fluorescence signal produced by the binding interaction with dead cell DNA is proportional to cytotoxicity.
The mixture of Hek293 cell suspension and reagents were dispensed at 600cells/6 ul/well in 1536-well tissue culture treated black solid bottom plates using a Multidrop dispenser. After the assay plates were incubated at a 37 C/5% CO2 incubator for 5 hours, 23 nL of compounds dissolved in DMSO, positive and negative controls was transferred to the assay plate by a pintool work station. The plates were incubated at 37 C for 40 hours. The fluorescence intensity were measured at 0h, 8h, 16h, 24h, 32h and 40h time points using ViewLux plate reader during compound treatment.

Compound	Potency
CCOC(=O)c1ccccc1C(=O)OCC	inactive
Clc1ccccc1Cl	inactive
O=S(=O)(c1ccc(O)cc1)c1ccc(O)cc1	inactive
Clc1cccc(Cl)c1Cl	inactive
CN1C(=O)CN=C(c2ccccc2)c2cc(Cl)ccc21	inactive
O=c1[nH]c(=O)[nH]c(=O)[nH]1	inactive
c1ccc2c(c1)Oc1ccccc1O2	inactive
CC(NC(C)(C)C)C(=O)c1cccc(Cl)c1 (stereo not given)	inactive
CC1OC(C)OC(C)O1 (stereo not given)	inactive
COC(=O)NC(=S)Nc1ccccc1NC(=S)NC(=O)OC	inactive
Cn1cc(-c2ccccc2)c(=O)c(-c2cccc(C(F)(F)F)c2)c1	inactive
Nc1c(Cl)c(Cl)nc(C(=O)O)c1Cl	inactive
O=C(O)c1ccccn1	inactive
CC(C)C1(C)N=C(c2nc3ccccc3cc2C(=O)O)NC1=O (stereo not given)	inactive
CC(C)(C)C(O)(CCc1ccc(Cl)cc1)Cn1cncn1 (stereo not given)	inactive
O=[N+]([O-])c1ccc(Oc2ccc(Cl)cc2Cl)cc1	inactive
CCCCN(CC)C(=O)SCCC	inactive
C[C@]12CC[C@H]3[C@@H](CC[C@@]45O[C@@H]4C(O)=C(C#N)C[C@]35C)[C@@H]1CC[C@@H]2O	inactive
CC(C)OC(=O)Nc1cccc(Cl)c1	inactive
Nc1ccc(Cc2ccc(N)cc2)cc1	inactive

Compound	Potency
Cc1cc(Cl)ccc1O	inactive
CC(C)(Cl)Cl	inactive
c1ccc(-c2ccccc2)cc1	inactive
[N-]=[N+]=[N-]	inactive
CN(C)CCO	inactive
CCC12COCN1COC2	inactive
Oc1ccccc1Cl	inactive
CCCN(CCC)N=O	inactive
CON(C)C(=O)Nc1ccc(Cl)c(Cl)c1	inactive
NCCc1ccc(O)cc1	inactive
CC(C)OC(=O)Nc1ccccc1	inactive
COC(=O)c1ccccc1C(=O)OC	inactive
CCCC1COC(Cn2cncn2)(c2ccc(Cl)cc2Cl)O1 (stereo not given)	inactive
O=[N+]([O-])c1ccccc1	inactive
C=C(C)CCl	inactive
COC(=O)c1ccccc1N	inactive
C#CCN(C)[C@H](C)Cc1ccccc1	inactive
O=C1CCCN1	inactive
Cc1ccccc1O	inactive
CCc1cccc(C)c1N(C(=O)CCl)C(C)COC (stereo not given)	inactive
